Jurkat NFkB inh = inhibitors of the PMA/ionomycin-induced NF-kB reporter in Jurkat cells | PMA/ionomycin-induced NF-kB luciferase reporter, luminescence | inhibition, % at 4 µM | 330,000 tested, 0.53% active | AID 435003; in the data active = inhibition above about 50%
697 NFkB inh = inhibitors of the PMA/ionomycin-induced NF-kB reporter in 697 B cells. 697 B-cell NF-kB luciferase reporter, 16 h. inhibition, % at 4 µM. 330,000 tested, 0.33% active. AID 435022; in the data active = inhibition above about 35%
HIF activator = HIF pathway transcriptional activation; U2OS HRE-luciferase reporter, luminescence; normalized: DMSO 0%, desferrioxamine 100%; activation, % at 7.5 µM (by protocol); 300,000 tested, 0.32% active; AID 1910;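 active = mean activation of at least 10% of the iron chelator positive control signal, with at least half of replicates also reaching 10%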
CFTR F508del cor = CFTR F508del correction in bronchial cells; CFBE cells, YFP halide quenching; stimulated with forskolin plus potentiator P3; % fluorescence drop versus neutral controls; activity (quench increase), % at 7.58 µM; 350,000 tested, 0.36% active;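 active = mean added fluorescence quench of at least 8% versus neutral control, with both replicates also reaching 8%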;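 also: cells transiently co-express mutant CFTR-F508del with the halide-sensitive YFP; corrector assay measuring rescue of mutant channel to the surface after 24 h compound exposure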
Jurkat NFkB conf = inhibitors of the PMA/ionomycin-induced NF-kB reporter in Jurkat cells, retest | shares compounds with Jurkat NFkB inh | Jurkat NF-kB luciferase, 16 h | inhibition, % at 4 µM | 2,700 tested, 27% active;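 active = inhibition reaching about 45% at 4 µM in either replicate, limit read from the data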;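 also: plate controls were PMA/ionomycin stimulated DMSO wells for no effect and unstimulated DMSO wells for full effect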
Numbers without * were called inactive. Rows were chosen to be rich in hits. Some 0.93% of all compounds tested hit in one or more screens of this group.

Screening COCC(=O)Nc1ccc2c(c1)C(=O)N(C)C[C@@H](OC)[C@@H](C)CN(Cc1ccccc1F)[C@@H](C)CO2 returned CFTR F508del cor -1.
Screening C[C@@H]1CN([C@H](C)CO)C(=O)c2cc(-c3ccc(F)cc3)cnc2O[C@H]1CN(C)C(=O)c1ccncc1 returned CFTR F508del cor 2.
`CCC(=O)Nc1ccc2c(c1)C(=O)N(C)C[C@@H](OC)[C@@H](C)CN(CC1CCOCC1)[C@@H](C)CO2` gave CFTR F508del cor 4.
`O=C(C[C@H]1C[C@H]2c3cc(NC(=O)Nc4ccccc4F)ccc3O[C@H]2[C@H](CO)O1)NCc1ccc2c(c1)OCO2` gave CFTR F508del cor -3.
For CNC[C@@H]1OCCCC[C@@H](C)Oc2ccc(NS(=O)(=O)c3ccc(OC)cc3)cc2C(=O)N([C@@H](C)CO)C[C@H]1C the results were CFTR F508del cor 0.
COc1ccc(-c2csc(Nc3ccccc3)n2)cc1 was read as Jurkat NFkB inh -196, 697 NFkB inh -172, HIF activator 4, CFTR F508del cor 1 and Jurkat NFkB conf -82.
For Cc1cccc(-c2ccc([C@@H]3[C@@H](CO)N4C(=O)CN(C(=O)Cc5ccccn5)C[C@H]34)cc2)c1 the results were CFTR F508del cor 1.
`CCN1/C(=C\C(=S)Nc2ccccc2)Sc2ccccc21` gave Jurkat NFkB inh -15, 697 NFkB inh -15, HIF activator 4 and CFTR F508del cor 3.
`COc1ccc(CCn2c(NN)nc3c2c(=O)[nH]c(=O)n3C)cc1` gave Jurkat NFkB inh 24, 697 NFkB inh -1, HIF activator 0 and CFTR F508del cor inconclusive.
Screening CCOCCOC(=O)c1[nH]c2c(c1C)C(=O)CC(c1cc(OC)c(OC)c(OC)c1)C2 (stereo not drawn) returned Jurkat NFkB inh 18, 697 NFkB inh -19, HIF activator 0 and CFTR F508del cor -2.
O=C(c1cc(-c2ccc(Cl)cc2)on1)N1CCCCCC1 was read as Jurkat NFkB inh -169, 697 NFkB inh -141, HIF activator 2, CFTR F508del cor -3 and Jurkat NFkB conf -157.
Screening CCN(CC)c1ccc(/C=N/NC(=O)c2cccc(S(=O)(=O)Nc3ccccc3OC)c2)c(O)c1 returned Jurkat NFkB inh 59*, 697 NFkB inh -34, HIF activator 92*, CFTR F508del cor 1 and Jurkat NFkB conf 55*.
For C[C@@H]1CN([C@@H](C)CO)C(=O)Cc2cc(N(C)C)ccc2O[C@H]1CN(C)C(=O)Nc1ccc(C(F)(F)F)cc1 the results were CFTR F508del cor 0.
For COc1cccc(-c2cnc3c(c2)C(=O)N([C@H](C)CO)C[C@@H](C)[C@H](CN(C)Cc2ccncc2)O3)c1 the results were CFTR F508del cor 3.
For COc1ccc(/C=N/NC(=O)c2cccnc2)cc1COc1ccc([N+](=O)[O-])c(C)c1 the results were Jurkat NFkB inh 57*, 697 NFkB inh -23, HIF activator 0, CFTR F508del cor -1 and Jurkat NFkB conf 21.
Screening COc1cccc(-c2ccc([C@H]3[C@@H](C#N)N(C(=O)c4ccccn4)[C@@H]3CO)cc2)c1 returned CFTR F508del cor -3.
`O=C1O[C@@H](c2ccccc2)[C@@H](c2ccccc2)N2[C@@H](c3ccc(OCCO)cc3)[C@]3(C(=O)Nc4ccccc43)[C@@H](C(=O)Nc3nc4ccccc4s3)[C@H]12` gave CFTR F508del cor -3.
`COc1ccc(NC(=O)C(=O)NCCC2CCCCN2S(=O)(=O)c2ccc(F)cc2)cc1` (stereo not drawn) gave Jurkat NFkB inh 60*, 697 NFkB inh -39, HIF activator 3, CFTR F508del cor 4 and Jurkat NFkB conf 23.
Screening Cc1ccc(S(=O)(=O)N2CCN(c3ncnc4sccc34)CC2)cc1C returned Jurkat NFkB inh 25, 697 NFkB inh -9 and CFTR F508del cor 5.
`Cc1nc2ccc(NC(=O)c3cnc(Cl)c(Cl)c3)cc2s1` gave Jurkat NFkB inh -1, 697 NFkB inh 0, HIF activator 1 and CFTR F508del cor 0.
Screening CCC(=O)N1CC2(C1)CN(C(=O)CN1CCOCC1)[C@H](CO)c1c2c2ccc(OC)cc2n1C returned CFTR F508del cor 0.
Screening CC=Cc1ccc2n(c1=O)C[C@@H]1[C@@H](CO)[C@H](C(=O)NCCC)[C@H]2N1C(=O)C1CCCC1 (mixture of isomers) returned CFTR F508del cor -3.
Screening CCn1c2ccccc2c2cc(NC(=O)c3cc(OC)cc(OC)c3)ccc21 returned Jurkat NFkB inh 60*, 697 NFkB inh 3, HIF activator 0 and Jurkat NFkB conf 41.
COc1ccccc1NC(=O)c1ccc(-c2ccc(Br)cc2)o1 was read as Jurkat NFkB inh 57*, 697 NFkB inh -45, HIF activator 4 and Jurkat NFkB conf 10.
Screening COc1ccccc1C(O)c1nccn1C (stereo not drawn) returned Jurkat NFkB inh 9, 697 NFkB inh -3, HIF activator 0 and CFTR F508del cor 0.
`CCCNC(=O)N1[C@H](CO)[C@H](c2ccc(C3=CCCCC3)cc2)[C@H]1CNC(C)C` gave CFTR F508del cor 2.
`Cc1ccc(C2=NN3C(C2)c2ccccc2OC32C(=O)Nc3ccccc32)cc1` (stereo not drawn) gave Jurkat NFkB inh -167, 697 NFkB inh -196, HIF activator 3 and Jurkat NFkB conf -101.
`CCOc1ccc2c(c1)OC1(CCC(C)C1)CC2=O` (stereo not drawn) gave Jurkat NFkB inh -1, 697 NFkB inh -13, HIF activator 1 and CFTR F508del cor -1.
CCCN1C[C@@H](C)[C@@H](OC)CN(C)C(=O)c2cc(NC(=O)C3CC3)ccc2OC[C@@H]1C was read as CFTR F508del cor 1.
For COC(=O)c1sc(N)c(C(=O)OC)c1COC(=O)c1c(C)noc1C the results were Jurkat NFkB inh 68*, 697 NFkB inh -11, HIF activator 1 and Jurkat NFkB conf 21.
Screening CCOc1ccc2c(c1)OC(c1ccc(C)cc1)(C(F)(F)F)NC2=O (stereo not drawn) returned Jurkat NFkB inh 60*, 697 NFkB inh 10, HIF activator 2 and Jurkat NFkB conf 41.
`O=c1cc(O)c2ccc(O)cc2o1` gave Jurkat NFkB inh -7, 697 NFkB inh -6, HIF activator 0 and CFTR F508del cor 1.
`CC1C(=O)C(C)(C)C(=O)OC1c1ccccc1` (stereo not drawn) gave Jurkat NFkB inh 8, 697 NFkB inh 0, HIF activator 0 and CFTR F508del cor 2.
For COc1ccc(CN(C)C[C@@H]2Oc3ccc(NC(=O)CCC(F)(F)F)cc3CC(=O)N([C@H](C)CO)C[C@H]2C)cc1 the results were CFTR F508del cor 1.
For CO[C@@H]1CN(C)C(=O)c2ccc(NC(=O)NC(C)C)cc2OC[C@@H](C)N(Cc2cncnc2)C[C@H]1C the results were CFTR F508del cor 1.
For CCCCn1cnc2c(c(-c3ccccc3)c(-c3ccccc3)n2Cc2ccco2)c1=N the results were Jurkat NFkB inh 81*, 697 NFkB inh -7, HIF activator 2, CFTR F508del cor -4 and Jurkat NFkB conf 4.
`COc1ccc(C(=O)/C=C2/c3ccccc3CC(C)(C)N2C)cc1` gave Jurkat NFkB inh 61*, 697 NFkB inh -48, HIF activator 2 and Jurkat NFkB conf -9.
